Laboratory results: PubChem BioAssay AID2284108 (EPA ToxCast)
The source made the active and inactive calls. Rule for the calls: active = hit-call score of the fitted dose curve at least 0.9, where 1 is the maximum; inactive = score below 0.9.

target: human Src Tyrosine Kinase, SRC (gene 6714) (UniProt P12931); experiment: ERF_FR_ENZ_hSRC: Eurofins (ERF) Enzymatic Radiometric [Km ATP] KinaseProfiler LeadHunter Assay for human Src Tyrosine Kinase
Method: ERF_FR_ENZ_hSRC is a biochemical, single-readout assay that uses extracted gene-proteins in a cell-free assay. Measurements were taken 0.16 hour after chemical dosing in a 96-well plate. See Src Human TK Kinase Enzymatic LANCE Assay [Km ATP], Cerep.ERF_FR_ENZ_hSRC is an assay component calculated from the ERF_FR_ENZ_hSRC assay. It is designed to measure enzyme activity using a type of enzyme reporter as detected by fluorescence intensity with LANCE technology.Data from the assay component ERF_FR_ENZ_hSRC was analyzed at the assay endpoint, ERF_FR_ENZ_hSRC, in the positive analysis fitting direction relative to DMSO as the negative control and baseline of activity. Using a type of enzyme reporter, loss-of-signal activity can be used to understand changes in enzymatic activity as they relate to gene SRC. To generalize the intended target to other relatable targets, this assay endpoint is annotated to the kinase intended target family, where the subfamily is non-receptor tyrosine kinase.
c-Src (h) is incubated with 8 mM MOPS pH 7.0, 0.2 mM EDTA, 250 uM […] (Cdc2 peptide), 10 mM MgAcetate and [gamma-33P]-ATP (specific activity and concentration as required). The reaction is initiated by the addition of the Mg/ATP mix. After incubation for 40 minutes at room temperature, the reaction is stopped by the addition of phosphoric acid to a concentration of 0.5%. […]

Sequence of human Src Tyrosine Kinase, SRC (gene 6714) (P12931 whole entry, looked up): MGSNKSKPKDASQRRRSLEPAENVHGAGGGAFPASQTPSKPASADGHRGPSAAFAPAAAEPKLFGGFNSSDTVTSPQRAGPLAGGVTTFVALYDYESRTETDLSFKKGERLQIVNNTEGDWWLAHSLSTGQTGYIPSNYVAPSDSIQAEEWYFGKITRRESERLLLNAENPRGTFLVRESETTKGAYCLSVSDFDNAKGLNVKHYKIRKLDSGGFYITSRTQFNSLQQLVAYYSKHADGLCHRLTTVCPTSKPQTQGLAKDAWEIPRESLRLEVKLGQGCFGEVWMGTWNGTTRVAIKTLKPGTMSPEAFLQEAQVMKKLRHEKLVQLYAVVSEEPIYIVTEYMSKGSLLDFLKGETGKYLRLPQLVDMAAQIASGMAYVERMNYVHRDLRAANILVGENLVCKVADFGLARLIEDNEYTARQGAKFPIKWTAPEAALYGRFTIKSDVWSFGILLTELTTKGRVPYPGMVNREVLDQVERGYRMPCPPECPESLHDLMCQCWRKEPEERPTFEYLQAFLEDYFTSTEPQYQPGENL

| Compound | outcome |
| --- | --- |
| O=C(/C=C/c1ccc(O)cc1)CC(=O)/C=C/c1ccc(O)cc1 | inactive |
